Inconclusive results are not listed. A call without a number means that no potency is given here. Active and inactive are the calls of the source. Calls follow the shape of the dose curve; as a rule, active = well fitted activation curve with a large enough effect in the repeat runs; inconclusive = weak or mixed curves; inactive = no such curve, though single readings can be large or run the other way.
test: qHTS assay for small molecules that induce genotoxicity in human embryonic kidney cells expressing luciferase-tagged ATAD5 (AID 651632); details: HEK293T ATAD5-luciferase induction, 16 h; series mostly up to 83.3 µM; also: nearly all actives have a fitted effect of over 15% in size
From the text: U.S. Tox21 Program National Center for Advancing Translational Sciences [NCATS] NIH Chemical Genomics Center [NCGC] U.S. Environmental Protection Agency [EPA] National Institutes of Environmental Health Sciences [NIEHS] National Toxicology Program [NTP] U.S. Food and Drug Administration [FDA] Tox21 Assay Overview: As cancer cells divide rapidly and during every cell division they need to duplicate their genome by DNA replication. The failure to do so results in the cancer cell death. Based on this concept, many chemotherapeutic agents were developed but have limitations such as low efficacy and severe side effects etc. A new cell based assay was developed to find the compounds that effectively block DNA replication either by directly damaging DNA or by inhibiting other cellular mechanisms. Enhanced Level of Genome Instability Gene 1 (ELG1; human ATAD5) protein levels increase in response to various types of DNA damage. Using a luciferase reporter-gene tagged with ATAD5, a cell-based assay [developed by Kyungjae Myung, NHGRI, NIH] was used to measure the induction of ATAD5 in human embryonic kidney cells (HEK293T). So, increase in luciferase activity can be used to identify the compounds that cause genetic stress.
Tox21 Assay Protocol Summary: For genotoxicity screening, 2,000 cells in 5 uL/well were dispensed into white, solid-bottom 1536-well plates using a Multidrop Combi (Thermo Scientific) dispenser. Following transfer of 23 nL compound or DMSO vehicle by a pin tool, the plates were incubated 16 hr at 37C and 5% CO2. 5 ul Amplite (AAT Bioquest, Inc.) was then added to each plate and following 30 min incubation at room temperature, luciferase activity was quantified on a ViewLux CCD-based plate reader.
Potency is read from the fitted curve at half-maximal effect.

| Compound | Potency |
| --- | --- |
| C[Se]CCC(N)C(=O)O (stereo not given) | inactive |
| O=S(=O)(O)CCCS(=O)(=O)O | inactive |
| CC(C)c1nc(N(C)S(C)(=O)=O)nc(-c2ccc(F)cc2)c1/C=C/C(O)CC(O)CC(=O)O (stereo not given) | inactive |
| OC(CN1CCCCC1)c1cc(-c2ccccc2)on1 (stereo not given) | inactive |
| CN(C)C(=O)CCSC(SCCC(=O)O)c1cccc(/C=C/c2ccc3ccc(Cl)cc3n2)c1 (stereo not given) | 4730 nM (active) |
| CCOC(=O)C1=C(COCCN)NC(C)=C(C(=O)OC)C1c1ccccc1Cl (stereo not given) | inactive |
| CN(C)C=Nc1c(I)cc(I)c(CCC(=O)O)c1I | inactive |
| CN(CC(=O)N1CCOCC1)Cc1c(Cl)cccc1NC(=O)c1ccccc1 | inactive |
| CC[C@@H](C(=O)[C@@H](C)[C@@H](O)[C@H](C)[C@@H]1O[C@@H]([C@@H](CC)C(=O)O)CC[C@@H]1C)[C@H]1O[C@]2(C=C[C@@H](O)[C@]3(CC[C@@](C)([C@H]4CC[C@](O)(CC)[C@H](C)O4)O3)O2)[C@H](C)C[C@@H]1C | inactive |
| CCSc1ccc2c(c1)N(CCCN1CCN(C)CC1)c1ccccc1S2 | inactive |
| CC1=C(C(=O)OCCN(Cc2ccccc2)c2ccccc2)C(c2cccc([N+](=O)[O-])c2)C(P2(=O)OCC(C)(C)CO2)=C(C)N1 (stereo not given) | inactive |
| CC[C@@H](C(=O)O)[C@@H]1O[C@@H]([C@@H](C)[C@H](O)[C@H](C)C(=O)[C@H](CC)[C@H]2O[C@]3(C=C[C@@H](O)[C@]4(CC[C@@](C)([C@H]5CC[C@](O)(CC)[C@H](C)O5)O4)O3)[C@H](C)C[C@@H]2C)[C@@H](C)C[C@@H]1C | inactive |
| O=C1N=C2SCCN2C(=O)C1Cc1ccc(Cl)cc1 (stereo not given) | inactive |
| C#CCOc1ccc2c(C)cc(=O)oc2c1 | inactive |
| O=C(c1cc2ccccc2o1)N1CCN(Cc2ccccc2)CC1 | inactive |
| CCCCCCCCCCCCCCCC(=O)OC[C@@H](O)[C@H]1OC[C@H](O)[C@H]1O | inactive |
| CS(=O)(=O)c1ccc(C2=C(c3ccccc3)C(=O)OC2)cc1 | inactive |
| CO[C@@H]1[C@@H](O[C@@H]2O[C@H](C)[C@@H](O[C@H]3C[C@@](C)(O)[C@@H](OC(=O)CC(C)C)[C@H](C)O3)[C@H](N(C)C)[C@H]2O)[C@@H](CC=O)C[C@@H](C)[C@@H](O)/C=C/C=C/C[C@@H](C)OC(=O)C[C@H]1O | inactive |
| OCCN1CCN(CC/C=C2/c3ccccc3Sc3ccc(Cl)cc32)CC1 | inactive |
| O=P(O)(O)OC(Cn1cncn1)(Cn1cncn1)c1ccc(F)cc1F | inactive |

| Compound | Potency |
| --- | --- |
| CCOc1ccc(N=Nc2ccc(N)cc2N)cc1 | 168 nM (active) |
| CN1c2cc(O)c(N=NC(N)=O)cc2CC1S(=O)(=O)O (stereo not given) | inactive |
| CCOC(=O)CN[C@@H](C(=O)N1CC[C@H]1C(=O)NCc1ccc(/C(N)=N/O)cc1)C1CCCCC1 | inactive |
| CC1=C[C@H](O)CC(C)(C)[C@H]1/C=C/C(C)=C/C=C/C(C)=C/C=C/C=C(C)/C=C/C=C(C)/C=C/C1=C(C)C[C@@H](O)CC1(C)C | inactive |
| CC(O)[C@H]1CC[C@H]2[C@@H]3CC[C@@H]4C[C@@H](O)CC[C@]4(C)[C@H]3CC[C@]12C (stereo not given in full) | inactive |
| CC1=C(/C=C/C(C)=C/C=C/C(C)=C/C=C/C=C(C)/C=C/C=C(C)/C=C/C2=C(C)C(=O)CCC2(C)C)C(C)(C)CCC1=O | inactive |
| O=P(O)(O)OC(CO)CO | inactive |
| CN(C)CC/C=C1/c2ccccc2CSc2ccccc21 | inactive |
| Cc1c(N)nc(C(CC(N)=O)NCC(N)C(N)=O)nc1C(=O)NC(C(=O)NC(C)C(O)C(C)C(=O)NC(C(=O)NCCc1nc(-c2nc(C(=O)NCCCN[C@@H](C)c3ccccc3)cs2)cs1)C(C)O)C(O[C@@H]1O[C@@H](CO)[C@@H](O)[C@H](O)[C@@H]1O[C@H]1O[C@H](CO)[C@@H](O)[C@H](OC(N)=O)[C@@H]1O)c1cnc[nH]1 (stereo not given in full) | inactive |
| COc1ccc(C[C@H](N)C(=O)N[C@H]2[C@@H](O)[C@H](n3cnc4c(N(C)C)ncnc43)O[C@@H]2CO)cc1 | 1060 nM (active) |
| CCCCC(=O)N(Cc1ccc(-c2ccccc2-c2nn[nH]n2)cc1)[C@@H](C(=O)O)C(C)C | inactive |
| CN1CCC(CN2c3ccccc3Sc3ccccc32)C1 (stereo not given) | inactive |
| O=C(O)c1cc(O)c2c(c1)[O][Bi][O]2 | inactive |
| CCCC1([C@H](O)C/C=C/[C@H]2[C@H](O)CC(=O)[C@@H]2CCCCCCC(=O)OC)CCC1 | inactive |
| CC1(C)S[C@@H]2[C@H](NC(=O)C(C(=O)O)c3ccsc3)C(=O)N2[C@H]1C(=O)O (stereo not given in full) | inactive |
| CN(C(=O)CO)c1c(I)c(C(=O)NCC(O)CO)c(I)c(C(=O)NCC(O)CO)c1I (stereo not given) | inactive |
| CCC(=O)OCC(=O)[C@@]1(OC(=O)CC)[C@H](C)C[C@H]2[C@@H]3CCC4=CC(=O)C=C[C@]4(C)[C@@]3(F)[C@@H](O)C[C@@]21C | inactive |
| O=S(=O)(O)c1cc(O)c2c(N=Nc3ccc(Nc4ccccc4)c4c(S(=O)(=O)O)cccc34)cc(S(=O)(=O)O)cc2c1 | inactive |
| CCCOc1cc(N)ccc1C(=O)OCCN(CC)CC | inactive |
| CC(C)(C)NCC(O)CSc1nc(-c2ccc(C(N)=O)s2)cs1 (stereo not given) | inactive |

From PubChem BioAssay (Tox21)
